From PubChem BioAssay (EPA / NIEHS)
Results filed as inconclusive are left out. Activity calls are given as the source filed them. The calls were made as follows, unless noted: active = hit-call score of the fitted dose curve at least 0.9, where 1 is the maximum; inactive = score below 0.9.

Assays:
[1] = test system: DIO1 (gene 1733); experiment: CCTE_GLTED_hDIO1: CCTE's human Deiodinase 1 (DIO1) Inhibition Assay, Great Lakes Toxicology and Ecology Division (GLTED) Lab (AID 2283987; active = hit-call score of the fitted dose curve at least 0.9, where 1 is the maximum;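 also: isolated human DIO1 enzyme in a cell-free setup rather than cells; enzyme activity read as free iodide liberated from substrate via Sandell-Kolthoff colorimetry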)
Summary of the method: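 Cell-free human DIO1 enzyme was incubated with test chemical for 3 h, and iodide released from substrate was measured by Sandell-Kolthoff absorbance. Loss of signal versus DMSO baseline indicated inhibition; plates were run in triplicate.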

[2] = target: Nucleoli Translocation, AR (gene 367) (UniProt P10275); experiment: UPITT_HCI_U2OS_AR_TIF2_Nucleoli_Antagonist: University of Pittsburgh U2OS Androgen Receptor-Transcriptional Intermediary Factor 2 (AR-TIF2) Antagonism High Content Imaging Assay for Nucleoli Translocation (AID 2283997; active = hit-call score of the fitted dose curve at least 0.9, where 1 is the maximum)
Sequence of Nucleoli Translocation, AR (gene 367) (P10275 whole entry, looked up, the tested form may be a part): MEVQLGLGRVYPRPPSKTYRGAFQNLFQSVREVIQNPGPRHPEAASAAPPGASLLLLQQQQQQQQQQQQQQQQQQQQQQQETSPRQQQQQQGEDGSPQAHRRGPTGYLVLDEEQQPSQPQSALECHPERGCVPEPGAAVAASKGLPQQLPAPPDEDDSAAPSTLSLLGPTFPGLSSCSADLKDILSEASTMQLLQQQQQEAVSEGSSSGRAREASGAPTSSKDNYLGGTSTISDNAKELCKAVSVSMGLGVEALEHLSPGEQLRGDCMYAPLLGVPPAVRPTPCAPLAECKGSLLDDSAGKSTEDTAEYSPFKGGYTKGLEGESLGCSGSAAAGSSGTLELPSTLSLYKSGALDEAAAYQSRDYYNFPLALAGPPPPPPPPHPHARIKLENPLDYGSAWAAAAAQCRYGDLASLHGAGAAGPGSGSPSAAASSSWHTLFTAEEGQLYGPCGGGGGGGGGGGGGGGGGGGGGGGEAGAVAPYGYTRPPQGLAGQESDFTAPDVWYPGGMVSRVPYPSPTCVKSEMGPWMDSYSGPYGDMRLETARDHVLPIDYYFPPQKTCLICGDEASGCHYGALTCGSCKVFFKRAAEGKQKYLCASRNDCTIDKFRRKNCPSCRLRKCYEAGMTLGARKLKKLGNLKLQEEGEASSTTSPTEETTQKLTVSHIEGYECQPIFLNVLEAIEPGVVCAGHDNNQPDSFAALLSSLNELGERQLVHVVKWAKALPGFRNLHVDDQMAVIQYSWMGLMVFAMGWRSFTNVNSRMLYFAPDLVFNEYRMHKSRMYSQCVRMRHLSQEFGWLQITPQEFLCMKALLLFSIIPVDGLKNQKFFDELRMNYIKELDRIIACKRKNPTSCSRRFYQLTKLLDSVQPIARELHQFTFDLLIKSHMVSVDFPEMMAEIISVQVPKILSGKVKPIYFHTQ
Summary of the method: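 Measured quantity was AR-RFP fluorescence localized to nucleoli in engineered U2OS cells also bearing TIF2-GFP, acquired on automated high-content imagers. Primary testing used 20 uM compound; actives were confirmed in triplicate wells.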

[3] = target: Nucleoli Translocation, AR (gene 367) (UniProt P10275); experiment: UPITT_HCI_U2OS_AR_TIF2_Nucleoli_Agonist: University of Pittsburgh U2OS Androgen Receptor-Transcriptional Intermediary Factor 2 (AR-TIF2) Agonism High Content Imaging Assay for Nucleoli Translocation (AID 2283998; active = hit-call score of the fitted dose curve at least 0.9, where 1 is the maximum)
Summary of the method: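 Cells express human AR fused to red fluorescent protein and TIF2 fused to GFP. Red fluorescence in the nucleolar region was quantified by high-content imaging and fitted as gain-of-signal against a DMSO baseline. Compounds were tested at 0.195 to 50 uM final (0.5% DMSO).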

[4] = target: Ratio of Nucleoli Translocation and Cytoplasm, AR (gene 367) (UniProt P10275); experiment: UPITT_HCI_U2OS_AR_TIF2_Nucleoli_Cytoplasm_Ratio_Antagonist: University of Pittsburgh U2OS Androgen Receptor-Transcriptional Intermediary Factor 2 (AR-TIF2) Antagonism High Content Imaging Assay for Ratio of Nucleoli Translocation and Cytoplasm (AID 2283999; active = hit-call score of the fitted dose curve at least 0.9, where 1 is the maximum;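 also: antagonists lower the DHT-driven ratio of nucleolar to cytoplasmic red signal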)
Sequence of Ratio of Nucleoli Translocation and Cytoplasm, AR (gene 367) (P10275 whole entry, looked up, the tested form may be a part): as above
Summary of the method: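 Human osteosarcoma U2OS line, AR fused to RFP, coactivator TIF2 fused to GFP. Cpds 20 uM final, 0.2% DMSO (screen); 0.195–50 uM final, 0.5% DMSO (CRC). Endpoint: nucleoli/cytoplasm red signal ratio, DHT as baseline, loss-of-signal antagonist mode.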

[5] = target: Ratio of Nucleoli Translocation and Cytoplasm, AR (gene 367) (UniProt P10275); experiment: UPITT_HCI_U2OS_AR_TIF2_Nucleoli_Cytoplasm_Ratio_Agonist: University of Pittsburgh U2OS Androgen Receptor-Transcriptional Intermediary Factor 2 (AR-TIF2) Agonism High Content Imaging Assay for Ratio of Nucleoli Translocation and Cytoplasm (AID 2284000; active = hit-call score of the fitted dose curve at least 0.9, where 1 is the maximum;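 also: hits raise the red nucleolar to cytoplasm ratio above vehicle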)
Summary of the method: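 Read-out first: nucleolar-to-cytoplasm ratio of red (AR-RFP) signal, quantified by high-content imaging in U2OS cells co-expressing TIF2-GFP. Activity is scored as signal increase over DMSO. Single-point screening used 20 uM final (0.2% DMSO).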

[6] = CCTE_Simmons_MITO_basal_resp_rate: CCTE's HepG2 Seahorse XF Respirometric Screening Assay at Basal Respiratory State, Simmons Lab (AID 2284001); details: actives raise or lower the signal
Summary of the method: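 HepG2 respirometry; 7-pt titration 125 nM–100 uM final; kinetic OCR at 6 min intervals for 72 min; n=3 biological, technical singles; DMSO baseline, gain or loss fit; fenpyroximate (decrease) and 2,4-DNP (increase) controls.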

[7] = CCTE_Simmons_MITO_max_resp_rate: CCTE's HepG2 Seahorse XF Respirometric Screening Assay at Maximal Respiratory State [uncoupled], Simmons Lab (AID 2284002); details: actives raise or lower the signal
Summary of the method: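 HepG2 oxygen consumption was read on a Seahorse XF96 after FCCP uncoupler injection, following test compound injection; 7 concentrations, 125 nM–100 uM final, three biological replicates. Bidirectional fitting against DMSO vehicle baseline.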

[8] = CCTE_Simmons_MITO_inhib_resp_rate: CCTE's HepG2 Seahorse XF Respirometric Screening Assay at Inhibited Respiratory State [full ETC block], Simmons Lab (AID 2284006); details: actives raise or lower the signal
Summary of the method: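 Compound injected onto HepG2 cells (125 nM–100 uM final, 7 points); FCCP then rotenone/antimycin A added. Oxygen consumption read every 6 min (3 min mix, 3 min measure) for 72 min. Inhibited-state OCR fitted against DMSO.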

[9] = CCTE_Simmons_MITO_viability: CellTiter-Glo Viability Assessment for CCTE's HepG2 Seahorse XF Respirometric Screening Assay [post-hoc], Simmons Lab (AID 2284007; active = hit-call score of the fitted dose curve at least 0.9, where 1 is the maximum;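 as to AC50: cells exposed to chemical for 90 min before the ATP read; actives lower ATP signal relative to DMSO baseline meaning reduced viability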)
Summary of the method: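 After the Seahorse oxygen-consumption sequence (basal, FCCP, rotenone/antimycin A; 72 min total), HepG2 viability was scored as ATP content by bioluminescence. Chemicals ran at seven concentrations up to 100 uM final for 90 min.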

[10] = CCTE_Shafer_MEA_acute_spike_number: CCTE's Neural Acute Assay for Total Number of Spikes, Shafer Lab (AID 2284008);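 as to AC50: curve fitted for decrease in spike count so AC50 reflects inhibitors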
Summary of the method: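 Primary rat cortical neurons on 16-electrode MEA wells; on DIV 13 or 15, 40-min baseline then 40-min recording with compound (0.03-40 uM) at 37 C. Spikes detected at 8x rms noise; percent change versus baseline, DMSO as negative control.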

[11] = CCTE_Shafer_MEA_acute_firing_rate_mean: CCTE's Neural Acute Assay for Mean Firing Rate, Shafer Lab (AID 2284009);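 also: analyzed for loss of signal so actives lower firing rate relative to DMSO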
Summary of the method: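 Percent change in well-mean firing rate was derived from extracellular spikes detected at 8x rms noise (300-5000 Hz band-pass) before and after a 40-min compound exposure. Cultures were primary rat cortical neurons, tested at 0.03-40 uM.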

[12] = CCTE_Harrill_HTTr_Viability_MCF7: CCTE's 6-hour Cell Viability Assessment for the High-Throughput Transcriptomics (HTTr) Platform, in MCF-7 cells cultured in DMEM + 10% fetal bovine serum, Harrill Lab (AID 2284010)
Summary of the method: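 Cells were dosed with chemicals in an eight-point dilution series, imaged 6 hours later for propidium iodide uptake, and the endpoint was analyzed by bidirectional fitting against DMSO as negative control.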

[13] = CCTE_Harrill_HTTr_Apoptosis_MCF7: CCTE's 6-hour Apoptosis Assessment for the High-Throughput Transcriptomics (HTTr) Platform, in MCF-7 cells cultured in DMEM + 10% fetal bovine serum, Harrill Lab (AID 2284011)
Summary of the method: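 MCF-7 cells in DMEM + 10% fetal bovine serum were exposed to chemicals for 6 hours over an eight-point dilution series. Caspase-3/7 activation was imaged by high content imaging with CellEvent Caspase 3/7 Green; bidirectional fitting used DMSO as baseline.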

[14] = CCTE_Harrill_HTTr_CellCount_MCF7: CCTE's Cell Proliferation Assessment for the High-Throughput Transcriptomics (HTTr) Platform, Harrill Lab (AID 2284012; active = hit-call score of the fitted dose curve at least 0.9, where 1 is the maximum;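 also: count of Hoechst-stained nuclei per well by high-content imaging in MCF-7 cells; cells exposed to compound for six hours; intended direction is loss of nuclei count meaning fewer cells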)
Summary of the method: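 Chemicals in eight-point dilution series are added to MCF-7 cells for six hours, nuclei are stained with Hoechst and imaged, and per-well nuclei counts are fitted in both directions relative to DMSO controls.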

[15] = CCTE_Shafer_MEA_acute_burst_number: CCTE's Neural Acute Assay for Single-Electrode Bursts, Shafer Lab (AID 2284013)
Summary of the method: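 Spontaneous network activity of primary rat cortical neurons was recorded extracellularly on microelectrode arrays at 37 C, with 40-min periods before and during exposure to 0.03-40 uM compound on DIV 13 or 15.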

[16] = CCTE_Shafer_MEA_acute_burst_duration_mean: CCTE's Neural Acute Assay for Mean Burst Duration, Shafer Lab (AID 2284014);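 also: hits are decreases in mean burst duration relative to DMSO controls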
Summary of the method: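 Read-out is the per-well percent change in mean burst duration (first to last spike within a single-electrode burst) between 40-min recordings before and after compound. Cultures were primary rat cortical neurons on MEAs, dosed at 0.03-40 uM on DIV 13 or 15.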

[17] = CCTE_Shafer_MEA_acute_per_burst_spike_number_mean: CCTE's Neural Acute Assay for Average Number of Spikes Per Burst, Shafer Lab (AID 2284015);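 also: hits are decreases in mean spikes per burst versus baseline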
Summary of the method: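 Rat primary cortical neurons on 48-well MEAs (DIV 13 or 15) were treated with 0.03-40 uM compound at 37 C. Mean spikes per burst over 40 min were recorded before and after exposure and expressed as percent change from baseline, relative to DMSO.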

[18] = CCTE_Shafer_MEA_acute_interburst_interval_mean: CCTE's Neural Acute Assay for Mean Interburst Interval, Shafer Lab (AID 2284016);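 also: percent change of mean interburst interval versus each well's own pre-dose baseline; curves fitted for decrease in interburst interval relative to DMSO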
Summary of the method: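 Rat primary cortical neurons on 48-well MEAs at DIV 13 or 15 were exposed acutely to 0.03-40 uM. Spikes detected at 8x rms noise, 37 C. Mean interburst interval from 40 min recordings expressed as percent change from 40 min pre-treatment baseline.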

[19] = CCTE_Shafer_MEA_acute_burst_percentage_mean: CCTE's Neural Acute Assay for Percentage of Spikes in a Burst, Shafer Lab (AID 2284017);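 also: curve fitted for loss of signal so potency reflects decreased burst percentage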
Summary of the method: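 Primary rat cortical neurons on 48-well MEA plates, treated on DIV 13 or 15 at 0.03-40 uM. Spikes detected at 8x rms noise at 37C; percent change from 40-min baseline to 40-min post-dose recording, fitted versus DMSO.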

Measured: AC50

NCc1cccc(C2CCN(C(=O)c3ccc(C#Cc4ccccc4F)o3)CC2)c1
inactive: [3] | [8] | [9] | [14] | [16]
active: [1] 88.6 µM | [2] 72.7 µM | [4] 27.2 µM | [5] 50 µM | [6] 37.2 µM | [7] 61.4 µM | [10] 9.02 µM | [11] 9.02 µM | [12] 50 µM | [13] 61.4 µM | [15] 8.95 µM | [17] 35.3 µM | [18] 4.14 µM | [19] 30.8 µM

CN(C)c1ccc(C(=C2C=CC(=[N+](C)C)C=C2)c2ccc(N(C)C)cc2)cc1
inactive: [5] | [13] | [14] | [16] | [17] | [18]
active: [2] 0.262 µM | [3] 14.6 µM | [4] 2.66 µM | [6] 50 µM | [7] 41.6 µM | [8] 61.6 µM | [9] 21.4 µM | [10] 0.416 µM | [11] 0.406 µM | [12] 14.4 µM | [15] 0.348 µM | [19] 2.07 µM

O=c1c(-c2ccc(O)cc2)coc2cc(O)cc(O)c12
active: [1] 2.42 µM
inactive: [2] | [3] | [4] | [5] | [12] | [13] | [14]

CCCCOC(=O)c1ccc(O)cc1
active: [6] 23.7 µM | [7] 50 µM | [18] 31 µM | [19] 31.1 µM
not listed: [1]
inactive: all other assays above

COCC(C)OCC(C)OCC(C)O (centres undefined)
inactive: [2] | [3] | [4] | [5] | [12] | [13]
